Data published in PubChem BioAssay AID1159580 (chemical genetic matrix, 2015).
Screen size: about 5,500 compounds; about 2,000 (36%) were called active. Another 18% or so got no clear call; they are omitted. Rule as the data show it: active = normalized growth mostly below about 0.91 (no sharp cut-off); inconclusive = no clear call, values can overlap the other calls; inactive = mostly above about 0.92. The list shows a part of the results.

Test: chemical genetic growth profiling, strain panel (AID 1159580);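 also: tested at 20 µM; growth read once vehicle control cultures reached saturation at 30 °C; 1 = growth at the plate median or of vehicle wells; lower values mean less growth of the strain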
Conditions: S. cerevisiae deletion strains, growth OD

Measured: normalized growth

CCCCCCCCCCCCCCCC(=O)OC[C@H](NC(=O)C(Cl)Cl)[C@H](O)c1ccc([N+](=O)[O-])cc1
active: locus YMR058W, strain fet3, active compounds read low 0.88 | locus YMR129W, active compounds read low 1.09 [resistant]
inactive: locus YAL021C, strain ccr4, active compounds read low 0.986 | locus YAL026C, strain drs2, active compounds read low 0.995 | locus YAL030W, strain snc1, active compounds read low 1.04 | locus YBL061C, strain skt5, active compounds read low 1.02 | locus YBR009C, strain hhf1, active compounds read low 1.02 | locus YBR023C, strain chs3, active compounds read low 1.01 | locus YBR171W, strain sec66, active compounds read low 1.06 | locus YBR231C, strain swc5, active compounds read low 1.01 | locus YBR279W, strain paf1, active compounds read low 1.02 | locus YCL011C, strain gbp2, active compounds read low 1.03 | locus YCL016C, strain dcc1, active compounds read low 1 | locus YCL069W, strain vba3, active compounds read low 1.04 | locus YCR088W, strain abp1, active compounds read low 1.04 | locus YDL005C, strain med2, active compounds read low 1.05 | locus YDL040C, strain nat1, active compounds read low 1.01 | locus YDR001C, strain nth1, active compounds read low 1.03 | locus YDR069C, strain doa4, active compounds read low 0.973 | locus YDR137W, strain rgp1, active compounds read low 1.01 | locus YDR159W, strain sac3, active compounds read low 1.03 | locus YDR195W, strain ref2 1.05 | locus YDR297W, strain sur2, active compounds read low 1.03 | locus YDR334W, strain swr1, active compounds read low 1.03 | locus YDR335W, strain msn5, active compounds read low 1.02 | locus YDR392W, strain spt3, active compounds read low 1.03 | locus YEL003W, strain gim4, active compounds read low 1.04 | locus YEL037C, strain rad23, active compounds read low 1.03 | locus YEL061C, strain CIN8 (second series), active compounds read low 1.04 | locus YER015W, strain faa2, active compounds read low 1 | locus YER016W, strain bim1, active compounds read low 1.02 | locus YER111C, strain swi4, active compounds read low 1.02 | locus YER155C, strain BEM2 (second series), active compounds read low 1.03 | locus YFR010W, strain ubp6, active compounds read low 1.01 | locus YGL167C, strain pmr1, active compounds read low 1.03 | locus YGL173C, strain kem1, active compounds read low 1.05 | locus YGL227W, strain vid30, active compounds read low 1.04 | locus YGL240W, strain doc1, active compounds read low 1.07 | locus YGL253W, strain hxk2, active compounds read low 1.01 | locus YHR013C, strain ard1, active compounds read low 1.07 | locus YHR027C, strain rpn1, active compounds read low 0.992 | locus YHR030C, strain SLT2, active compounds read low 0.97 | locus YHR079C, strain IRE1, active compounds read low 0.985 | locus YHR142W, strain chs7, active compounds read low 1.05 | locus YJL092W, strain hpr5, active compounds read low 1.04 | locus YJL095W, strain BCK1 (second series), active compounds read low 1.05 | locus YJL095W, strain BCK1, active compounds read low 0.998 | locus YJL115W, strain asf1, active compounds read low 1.05 | locus YJL129C, strain trk1, active compounds read low 1.09 | locus YJL154C, strain vps35, active compounds read low 1.03 | locus YJL164C, strain tpk1, active compounds read low 1.04 | locus YJL166W, strain qcr8, active compounds read low 1.03 | locus YJL187C, strain SWE1, active compounds read low 1.05 | locus YJR066W, strain TOR1, active compounds read low 0.984 | locus YKL160W, strain elf1, active compounds read low 1.02 | locus YKR026C, strain gcn3, active compounds read low 1.03 | locus YKR091W, strain srl3, active compounds read low 1.02 | locus YLL001W, strain dnm1, active compounds read low 1.02 | locus YLL026W, active compounds read low 1 | locus YLL041C, strain sdh2, active compounds read low 1.02 | locus YLR027C, strain aat2, active compounds read low 1.02 | locus YLR113W, strain HOG1, active compounds read low 0.975 | locus YLR221C, strain rsa3, active compounds read low 1.02 | locus YLR258W, strain gsy2, active compounds read low 1.03 | locus YLR262C, strain YPT6 (second series), active compounds read low 1.03 | locus YLR320W, strain mms22, active compounds read low 1.01 | locus YLR342W, strain FKS1, active compounds read low 1.01 | locus YLR357W, strain rsc2, active compounds read low 1.03 | locus YLR370C, strain arc18, active compounds read low 1.04 | locus YLR384C, strain iki3, active compounds read low 1.02 | locus YML120C, strain ndi1, active compounds read low 1.01 | locus YMR125W, strain sto1, active compounds read low 1.06 | locus YMR205C, strain PFK2, active compounds read low 1.04 | locus YMR231W, strain pep5, active compounds read low 1.03 | locus YNL071W, strain lat1, active compounds read low 0.986 | locus YNL183C, strain NPR1, active compounds read low 0.927 | locus YNL209W, strain ssb2, active compounds read low 0.995 | locus YNL248C, strain rpa49, active compounds read low 1.04 | locus YNL322C, strain KRE1 (second series), active compounds read low 1.05 | locus YNR049C, strain mso1, active compounds read low 1.04 | locus YOR001W, strain rrp6, active compounds read low 1.03 | locus YOR070C, strain gyp1, active compounds read low 1.03 | locus YOR080W, strain dia2, active compounds read low 1.03 | locus YOR083W, strain WHI5, active compounds read low 1 | locus YOR106W, strain vam3, active compounds read low 1.02 | locus YOR231W, strain MKK1, active compounds read low 0.997 | locus YOR265W, strain rbl2, active compounds read low 1.02 | locus YOR270C, strain vph1, active compounds read low 1 | locus YOR290C, strain snf2, active compounds read low 0.999 | locus YPL051W, strain arl3, active compounds read low 0.999 | locus YPL078C, strain atp4, active compounds read low 1.04 | locus YPL106C, strain sse1, active compounds read low 1.08 | locus YPL240C, strain hsp82, active compounds read low 1.05 | locus YPL256C, strain CLN2, active compounds read low 1.01
